About 83,000 compounds went through this panel and 20% of them were active in at least one assay; those are over-represented in the sample as a whole.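 Method: cells in 96-well plates; compound added at one concentration; 48 h incubation; percent growth measured; values under 10 scored active.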 Calls of active or inactive are those of the source.

This note sets out measurements from PubChem BioAssay (NCI).

The subject of the assay is LOX IMVI melanoma. As to the kind of experiment: NCI-60 one-dose screen, 48 h (100 = growth as untreated, 0 = no growth, -100 = all killed). Particulars: 10 µM. As for the experimental part: Growth inhibition of the LOX IMVI human tumor cell line is measured as a screen for anti-cancer activity. Cells are grown in 96 well plates and exposed to the test compound for 48 hours. Compounds are tested at a single concentration, which is 10^-5 M for most compounds. The reported endpoint is percent growth (GI% or GIPRCNT), where numbers from 0 - 100% represent growth inhibition, and numbers from -100% - 0 represent cell death. For example, a value of 40 represents 60% growth inhibition. A value of 0 means no net growth occurred over the course of the experiment. A value of -40 indicates 40% of cells at the beginning of the experiment died by the end of the experiment. A value of -100 means all cells are dead at the end of the experiment.
NCI-60 Human Tumor Cell Lines Screen was performed using the standard one-dose NCI protocol, which is described in more detail at https://dtp.cancer.gov/discovery_development/nci-60/default.htm.
Compounds with GIPRCNT values below 10 were considered active. Activity score was based on GIPRCNT using the following formula: […]
Score is 0 for GIPRCNT values of 100 or above, 50 for GIPRCNT values of 0, and 100 for GIPRCNT values of -100.
Turning to `C=CCN=C([Se])NC(=O)c1ccc2c(c1)OCO2`, the growth was 104% (inactive).

As for `CCOC(=O)C1=C(Nc2ccccc2)C(=O)OC12C(=O)Nc1ccccc12` (stereo not given), the growth is 94.3% (inactive).

With `C[C@H]1[C@H](OC(=O)CCC(=O)N(CCCc2cn(-c3ccc(C#N)cc3)nn2)CCNc2ccnc3cc(Cl)ccc23)O[C@@H]2OC3(C)CC[C@H]4[C@H](C)CC[C@@H]1[C@@]24OO3`, the growth was 13.3% (inactive).

As to `O=C(NCCCCC(c1ccc(F)cc1)c1ccc(F)cc1)Nc1ccc([N+](=O)[O-])c(C(F)(F)F)c1`, the growth is -73.8% (active).

On to `CC1=C(CCC=NNC(N)=O)C2=C(C)C3(CC3)[C@@](C)(O)C(=O)C2=C1`, for which the growth is -71.9% (active).

Regarding `COC(=O)C[C@](O)(CCCC(C)C)C(=O)O[C@H]1C(OC)=C[C@@]23CCCN2CCc2cc4c(cc2[C@@H]13)OCO4`, the growth is -66.6% (active).

Consider `CC(C)N=C([Se])NC(=O)c1ccccc1`, for which the growth is -37.3% (active).

On to `CC12OOC(C)(OO1)C2CCC(=O)OCCNc1ccnc2cc(Cl)ccc12` (stereo not given), for which the growth is -92.1% (active).

Consider `CC12CCC3(CCC(=O)NCCCNc4ccnc5cc(Cl)ccc45)[C@@](C)(OO[C@]3(C)O1)O2`, for which the growth was -78.1% (active).

Take `CC[C@]12C=CCN3CC[C@@]4(c5ccc(OC)cc5N(C)[C@H]4[C@@](O)(C(=O)OC)[C@@H]1OC(=O)CCCC[P+](C1CCCCC1)(C1CCCCC1)C1CCCCC1)[C@@H]32`: the growth was -96.1% (active).

In the case of `CC12OOC(C)(OO1)C2CCC(=O)NCCNc1ccnc2cc(Cl)ccc12` (stereo not given), the growth is 3.57% (active).

As to `CC[C@]12C=CCN3CC[C@@]4(c5ccc(OC)cc5N(C)[C@H]4[C@@](O)(C(=O)OC)[C@@H]1OC(=O)CCC[P+](C1CCCCC1)(C1CCCCC1)C1CCCCC1)[C@@H]32`, the growth was -96% (active).

`COc1cc2cc(C(=O)N3C[C@@H](CCl)c4c3cc(OC(=O)N3CCN(C(=O)CCC(=O)N5CCN(C)CC5)[C@@H]5CSSC[C@@H]53)c3ccccc43)[nH]c2c(OC)c1OC`: the growth is -100% (active).

For the compound `COc1cc2cc(C(=O)N3C[C@@H](CCl)c4c3cc(OC(=O)N3CCN(C)[C@@H]5CSSC[C@@H]53)c3ccccc43)[nH]c2c(OC)c1OC`, the growth was -32.7% (active).

`CC1=C(C=O)C2=C(C)C3(CC3)[C@@](C)(O)C(=O)C2=C1`: the growth is -76.1% (active).

Consider `C[C@H]1[C@H](OC(=O)CCC(=O)N(CCCc2cn(-c3ccc([N+](=O)[O-])cc3)nn2)CCNc2ccnc3cc(Cl)ccc23)O[C@@H]2OC3(C)CC[C@H]4[C@H](C)CC[C@@H]1[C@@]24OO3`, for which the growth is 21.7% (inactive).

As to `COC(=O)C[C@](O)(CCC(C)C)C(=O)O[C@@H]1C(OC)=C[C@]23CCCN2CCc2cc4c(cc2[C@H]13)OCO4`, the growth is -82.6% (active).

For the compound `COC(=O)C[C@](O)(CCC(C)C)C(=O)O[C@H]1C(OC)=C[C@@]23CCCN2CCc2cc4c(cc2[C@@H]13)OCO4`, the growth was -82.4% (active).

As to `CC[C@]12C=CCN3CC[C@@]4(c5ccc(OC)cc5N(C)[C@H]4[C@@](O)(C(=O)OC)[C@@H]1OC(=O)CCCC[P+](c1ccc(OC)cc1)(c1ccc(OC)cc1)c1ccc(OC)cc1)[C@@H]32`, the growth was -96.4% (active).

`COC(=O)CCn1c(-c2ccc(-n3cc(-c4ccc(O[C@H]5O[C@@H]6OC7(C)CC[C@H]8[C@H](C)CC[C@@H]([C@H]5C)[C@@]68OO7)cc4)nn3)cc2)nc2ccccc21`: the growth was -54.5% (active).

`O=C(NC([Se])=NC1CCCCC1)c1ccc2c(c1)OCO2`: the growth is 81.6% (inactive).

Turning to `CC[C@@]12CC(C(=O)OC)=C3Nc4cc5c(cc4[C@@]34CCN(C[C@H]3O[C@H]31)[C@@H]24)[C@@H]1[C@H](O5)[C@@H](O)[C@@]2(CC)CC(C(=O)OC)=C3Nc4cc(OC)ccc4[C@@]34CCN1[C@@H]24`, the growth was -64.9% (active).

In the case of `C#CC[Se]C(=O)c1ccc(C(=O)[Se]CC#C)s1`, the growth was 93.1% (inactive).

With `COCCOCCOCCOc1ccc(-n2cc(-c3ccc(O[C@H]4O[C@@H]5OC6(C)CC[C@H]7[C@H](C)CC[C@@H]([C@H]4C)[C@@]57OO6)cc3)nn2)cc1`, the growth is 36.1% (inactive).

For the compound `CC1=C(CCC=O)C2=C(C)C3(CC3)[C@@](C)(O)C(=O)C2=C1`, the growth was -94.8% (active).

Turning to `C[C@H]1[C@@H](Oc2ccc(-c3cn(-c4ccnc5cc(Cl)ccc45)nn3)cc2)O[C@@H]2OC3(C)CC[C@H]4[C@H](C)CC[C@@H]1[C@@]24OO3`, the growth was 10.9% (inactive).

`CC12OOC(C)(OO1)C2CCC(=O)NCCCNc1ccnc2cc(Cl)ccc12` (stereo not given): the growth was -92.8% (active).

On to `COc1cc2cc(C(=O)N3C[C@@H](CCl)c4c3cc(OC(=O)N3CCN(C)[C@@H]5CSSC[C@H]53)c3ccccc43)[nH]c2c(OC)c1OC`, for which the growth was -90.2% (active).

Take `COC(=O)c1ccc(-n2cc(CCCN(CCNc3ccnc4cc(Cl)ccc34)C(=O)CCC(=O)O[C@@H]3O[C@@H]4OC5(C)CC[C@H]6[C@H](C)CC[C@@H]([C@H]3C)[C@@]46OO5)nn2)cc1`: the growth was 8.12% (active).

With `CCOP(=O)(CC(F)(F)C(F)(F)F)OCC`, the growth is -64% (active).

Take `CC[C@]12C=CCN3CC[C@@]4(c5ccc(OC)cc5N(C)[C@H]4[C@@](O)(C(=O)OC)[C@@H]1OC(=O)CCCC[P+](c1ccc(C)cc1)(c1ccc(C)cc1)c1ccc(C)cc1)[C@@H]32`: the growth is -94.5% (active).

On to `COCCOCCOCCOc1ccc(-n2cc(CCCN(CCNc3ccnc4cc(Cl)ccc34)C(=O)CCC(=O)O[C@@H]3O[C@@H]4OC5(C)CC[C@H]6[C@H](C)CC[C@@H]([C@H]3C)[C@@]46OO5)nn2)cc1`, for which the growth is 1.51% (active).

As to `CCOP(=O)(OCC)C(NC(C)=O)C(=O)SCCN` (stereo not given), the growth was 92.1% (inactive).

On to `CC1=C2C(=C[C@@](C)(COP(=O)(Oc3ccccc3)Oc3ccccc3)[C@@H]2O)C(=O)[C@@](C)(O)C12CC2`, for which the growth was -76.3% (active).

For the compound `C=CC[Se]C(=O)c1ccc(C(=O)[Se]CC=C)s1`, the growth is -75.6% (active).

Take `CC(=C\C(=O)Oc1ccc2c3c1OC1C(O)CCC4(O)C(C2)N(CC2CCC2)CCC314)/C=C1\CCCc2ccccc21` (stereo not given): the growth was 5.47% (active).

For `CC1=C(COCCOC(=O)c2ccc(S(=O)(=O)F)cc2)C2=C(C)C3(CC3)[C@@](C)(O)C(=O)C2=C1`, the growth was -62.7% (active).

Regarding `Cc1c2oc3c(C)ccc(C(=O)N[C@@H]4C(=O)N[C@H](C(C)C)C(=O)N5CCC[C@H]5C(=O)N(C)CC(=O)N(C)[C@@H](C(C)C)C(=O)OC4C)c3nc-2c(C(=O)N[C@@H]2C(=O)N[C@H](C(C)C)C(=O)N3CC(=O)C[C@H]3C(=O)N(C)CC(=O)N(C)[C@@H](C(C)C)C(=O)OC2C)c(N)c1=O` (stereo not given in full), the growth is -0.489% (active).

Regarding `COc1ccc2cc([C@H](C)C(=O)[Se]CCC#N)ccc2c1`, the growth is -66.6% (active).

In the case of `C[C@H]1[C@@H](CC(=O)N[C@@H](Cc2coc3ccccc23)B(O)O)O[C@@H]2OC3(C)CC[C@H]4[C@H](C)CC[C@@H]1[C@@]24OO3`, the growth is -92.3% (active).
